According to the supplement of paper PMC4206461:
Values without a mark were called inactive.

tested on: Pseudomonas aeruginosa PA14 dppA1-A5 penta mutant + pBBR5.DppA1 (PA14_58350); assay: respiration area under curve with compound as sole nitrogen source, 24 h (OmniLog AUC (arbitrary units)); higher = more respiration / better utilisation as nitrogen source, active = 2000 or more
Protocol: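 Biolog Phenotype MicroArray plates PM6-PM8: each di/tripeptide is the sole nitrogen source. Tetrazolium reduction was read in the OmniLog for 24 h at 37°C and summarised as area under the respiration curve (arbitrary units). Values below 2000 count as no respiration. Strain is the SBP penta mutant complemented with DppA1 on a plasmid under its native promoter. Lys/His/Cys peptides are excluded.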

| Structure (SMILES) | respiration area under curve |
| --- | --- |
| CC[C@H](C)[C@H](N)C(=O)NCC(=O)O (plate: PM6) | 2560 (active) |
| O=C(O)CC(NC(=O)C1CCCN1)C(=O)O (stereo not given) (plate: PM7) | 2970 (active) |
| CC[C@H](C)[C@H](NC(=O)[C@@H]1CCCN1)C(=O)O (plate: PM8) | 4410 (active) |
| CC(C)C[C@@H](N)C(=O)N[C@H](CC(C)C)C(=O)O (plate: PM8) | 0 |
| N[C@@H](Cc1ccccc1)C(=O)NCC(=O)NCC(=O)O (plate: PM8) | 7350 (active) |
| NCC(=O)N[C@@H](CCCN=C(N)N)C(=O)O (plate: PM6) | 7640 (active) |
| CC(C)[C@H](N)C(=O)N[C@@H](Cc1ccc(O)cc1)C(=O)N[C@H](C(=O)O)C(C)C (plate: PM8) | 7350 (active) |
| CSCC[C@H](NC(=O)[C@@H](N)CCCN=C(N)N)C(=O)O (plate: PM6) | 9220 (active) |
| CC(C)[C@H](NC(=O)CN)C(=O)O (plate: PM6) | 1820 |
| C[C@H](NC(=O)CN)C(=O)O (plate: PM6) | 2380 (active) |
| CSCC[C@H](N)C(=O)N[C@@H](CCC(=O)O)C(=O)O (plate: PM7) | 1490 |
| C[C@@H](O)[C@H](N)C(=O)NCC(=O)O (plate: PM7) | 6220 (active) |
| C[C@@H](N)C(=O)NCC(=O)O (plate: PM8) | 5420 (active) |
| C[C@H](O)[C@@H](NC(=O)CN)C(=O)O (plate: PM8) | 0 |
| C[C@H](N)C(=O)N[C@@H](CC(N)=O)C(=O)O (plate: PM6) | 7840 (active) |
| N[C@@H](CC(=O)O)C(=O)N[C@@H](CC(=O)O)C(=O)O (plate: PM6) | 197 |
| CSCC[C@H](NC(=O)[C@@H](N)CO)C(=O)O (plate: PM7) | 2590 (active) |
| CC(C)C[C@H](NC(=O)CN)C(=O)O (plate: PM6) | 969 |

| Structure (SMILES) | respiration area under curve |
| --- | --- |
| CC(C)[C@H](NC(=O)[C@@H](N)CC(=O)O)C(=O)O (plate: PM6) | 1900 |
| CC(C)[C@H](N)C(=O)N[C@H](C(=O)O)C(C)C (plate: PM7) | 6680 (active) |
| CC[C@H](C)[C@H](NC(=O)[C@@H](N)Cc1ccc(O)cc1)C(=O)O (plate: PM8) | 6990 (active) |
| CSCC[C@H](N)C(=O)N[C@@H](CC(C)C)C(=O)O (plate: PM7) | 1540 |
| NCC(=O)N[C@@H](CC(=O)O)C(=O)O (plate: PM8) | 4090 (active) |
| CC(C)[C@H](NC(=O)[C@@H](N)CCC(=O)O)C(=O)O (plate: PM6) | 2600 (active) |
| CC(C)[C@H](NC(=O)[C@@H](N)CCCN=C(N)N)C(=O)O (plate: PM6) | 7530 (active) |
| N[C@@H](CC(=O)O)C(=O)N[C@@H](Cc1c[nH]c2ccccc12)C(=O)O (plate: PM6) | 1340 |
| C[C@H](NC(=O)[C@@H](N)CCCN=C(N)N)C(=O)O (plate: PM6) | 8610 (active) |
| N[C@@H](Cc1ccccc1)C(=O)N[C@@H](Cc1c[nH]c2ccccc12)C(=O)O (plate: PM7) | 389 |
| CC(C)[C@H](NC(=O)[C@@H](N)CO)C(=O)O (plate: PM7) | 6730 (active) |
| N[C@@H](Cc1ccc(O)cc1)C(=O)N[C@@H](Cc1ccccc1)C(=O)O (plate: PM7) | 6470 (active) |
| NC(=O)CC[C@H](NC(=O)[C@@H](N)Cc1ccc(O)cc1)C(=O)O (plate: PM7) | 12100 (active) |
| C[C@@H](O)[C@H](N)C(=O)N[C@@H](CCC(=O)O)C(=O)O (plate: PM7) | 5630 (active) |
| NC(N)=NCCC[C@H](NC(=O)[C@@H](N)CCCN=C(N)N)C(=O)O (plate: PM6) | 8780 (active) |
| NC(=O)C[C@H](NC(=O)[C@@H]1CCCN1)C(=O)O (plate: PM8) | 11600 (active) |
| NC(=O)C[C@H](N)C(=O)N[C@@H](CCC(=O)O)C(=O)O (plate: PM6) | 4770 (active) |
